Experiments:
Conditions in all cases: concentration: 1 μM, replicates: in singlicate; n = 1
[1] = test system: CSF1R-autoinhibited
[2] = test system: CSF1R
[3] = test system: CSK
[4] = test system: CSNK1A1L
[5] = test system: CSNK1A1
[6] = test system: CSNK1D
[7] = test system: CSNK1E
[8] = test system: CSNK1G1
[9] = test system: CSNK1G2
[10] = test system: CSNK1G3
[11] = test system: CSNK2A1
[12] = test system: CSNK2A2
[13] = test system: T1, CTK
T1 construct: gene MATK

[14] = test system: DAPK1
[15] = test system: DAPK2
[16] = test system: DAPK3
[17] = test system: T2, DCAMKL1
T2 construct: gene DCLK1

[18] = test system: T3, DCAMKL2
T3 construct: gene DCLK2

[19] = test system: T4, DCAMKL3
T4 construct: gene DCLK3

[20] = test system: DDR1
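Further: KINOMEscan kinase panel screen.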

Structure (SMILES) | %Inh [1] [%] | %Inh [2] [%] | %Inh [3] [%] | %Inh [4] [%] | %Inh [5] [%] | %Inh [6] [%] | %Inh [7] [%] | %Inh [8] [%] | %Inh [9] [%] | %Inh [10] [%] | %Inh [11] [%] | %Inh [12] [%] | %Inh [13] [%] | %Inh [14] [%] | %Inh [15] [%] | %Inh [16] [%] | %Inh [17] [%] | %Inh [18] [%] | %Inh [19] [%] | %Inh [20] [%]
O=C(Nc1n[nH]c2nc(-c3ccco3)c(Br)cc12)c1ccc(CN2CCCC2)cc1.O=C(O)[C@H](O)[C@@H](O)C(=O)O [SB-742352] | 0 | 71 | 0 | 0 | 0 | 0 | 0 | 0 | 0 | 0 | 0 | 29 | 15 | 0 | 0 | 0 | 0 | 0 | 28 | 19
CNc1nccc(-c2c(-c3ccc(F)cc3)ncn2C2CCN(C)CC2)n1 [SB-222903] | 0 | 0 | 0 | 38 | 95.5 | 94 | 99.5 | 0 | 0 | 0 | 0 | 0 | 0 | 0 | 0 | 25 | 19 | 0 | 0 | 65
O=C(c1ccc(-c2cc(-c3c[nH]nc3-c3ccccn3)ccn2)cc1)N1CCCC1 [GW792479] | 0 | 0 | 17 | 0 | 59 | 49 | 30 | 9 | 9 | 0 | 0 | 0 | 0 | 0 | 33 | 85 | 19 | 10 | 0 | 0
COc1ccc(NC(=O)c2ccc(-c3cc(-c4nnc(C)o4)ccc3C)cc2)cc1 [GW595885] | 7 | 14 | 0 | 5 | 0 | 0 | 0 | 0 | 0 | 14 | 0 | 11 | 0 | 0 | 0 | 13 | 8 | 0 | 2 | 13
O=C(NCCCN1CCCC1=O)c1cnc(NCc2cc(Cl)ccc2Cl)nc1NC1CCNCC1 | 1 | 100 | 0 | 1 | 36 | 28 | 87 | 1 | 0 | 0 | 0 | 7 | 5 | 14 | 0 | 0 | 17 | 12 | 0 | 0
Fc1ccc(-c2ncn(CCCNCc3ccccc3)c2-c2ccncc2)cc1 | 19 | 4 | 0 | 22 | 90.4 | 96.6 | 98.3 | 5 | 7 | 20 | 22 | 27 | 25 | 23 | 11 | 16 | 0 | 2 | 15 | 18
FC(F)(F)c1ccc(-c2nn3ncccc3c2-c2ccnc(Nc3cccc(C(F)(F)F)c3)n2)cc1 [GW828205] | 0 | 0 | 0 | 5 | 30 | 24 | 17 | 2 | 3 | 2 | 0 | 0 | 0 | 0 | 0 | 1 | 34 | 0 | 22 | 86
Clc1ccc(-c2cc(-c3c[nH]nc3-c3ccccn3)ccn2)cc1 [GW681251] | 0 | 8 | 0 | 1 | 18 | 42 | 33 | 0 | 0 | 0 | 0 | 21 | 0 | 0 | 0 | 30 | 0 | 0 | 0 | 73
Cn1cc(-c2ccc3c(c2)CCN3C(=O)Cc2cccc(C(F)(F)F)c2)c2c(N)ncnc21 [GSK2606414] | 0 | 6 | 0 | 14 | 0 | 8 | 0 | 0 | 0 | 17 | 1 | 1 | 18 | 3 | 0 | 89 | 8 | 0 | 0 | 99.7
N#Cc1ccc(Oc2ccc(Nc3ncnc4cc[nH]c34)cc2Cl)cc1 | 3 | 7 | 33 | 15 | 2 | 5 | 7 | 8 | 25 | 21 | 48 | 24 | 5 | 30 | 16 | 15 | 9 | 24 | 20 | 9
FC(F)(F)c1cc(Nc2nccc(-c3c(-c4ccc(Cl)cc4)nn4ncccc34)n2)ccc1Cl [GW829351] | 0 | 0 | 0 | 0 | 0 | 81 | 79 | 0 | 0 | 0 | 0 | 11 | 14 | 0 | 0 | 12 | 0 | 0 | 0 | 78
Clc1cc(Nc2ncnc3cc[nH]c23)ccc1OCc1ccccn1 | 0 | 7 | 17 | 1 | 14 | 4 | 4 | 2 | 11 | 0 | 41 | 31 | 56 | 25 | 0 | 0 | 26 | 21 | 6 | 14
CS(=O)(=O)CCNCc1ccc(-c2ccc3ncnc(Nc4ccc(OCc5ccccc5)c(Cl)c4)c3c2)o1.Cl [GW574783] | 7 | 0 | 0 | 20 | 0 | 15 | 10 | 0 | 0 | 6 | 3 | 5 | 0 | 0 | 0 | 0 | 0 | 0 | 4 | 10
c1ccc(-c2ccc3c(-c4ccnc(Nc5ccc6c(c5)OCCO6)n4)cnn3n2)cc1 [GW818941] | 0 | 1 | 84 | 0 | 40 | 8 | 0 | 1 | 11 | 27 | 18 | 9 | 2 | 0 | 0 | 0 | 0 | 0 | 0 | 0
CN1CCC(n2cnc(-c3ccc(F)cc3)c2-c2ccnc(NC3CCNCC3)n2)CC1 [SB-229482] | 47 | 16 | 0 | 28 | 95.1 | 92.1 | 93.4 | 0 | 0 | 0 | 12 | 21 | 9 | 14 | 15 | 0 | 0 | 16 | 16 | 0
Oc1ccc2ncnc(Nc3ccc(OCc4ccccc4)cc3)c2c1 [GI262866] | 0 | 2 | 0 | 0 | 8 | 4 | 30 | 0 | 17 | 38 | 26 | 10 | 3 | 0 | 0 | 0 | 0 | 0 | 0 | 7

Reference: article PMC5540273 (PLoS ONE, 2017)
